# According to the supplement of paper PMC11732987, “Enantioselective OTUD7B fragment discovery through chemoproteomics screening and high-throughput optimisation” (Communications Chemistry, 2025):
# Values without a mark were called inactive.
# How the values were obtained:
# Test in all cases: log2 ratio of Biotin-Ahx-Ub-VS probe labelling (fragment/DMSO); higher = less target engagement (more negative = stronger competition), active = hit call of the paper (q ≤ 0.05, log2 ratio ≤ -1)
# Conditions in all cases: compound concentration: 200 uM; treatment time: 3 h
# OTUD6B = target: T1, OTUD6B (UniProt Q8N6M0)
# T1 sequence (whole entry): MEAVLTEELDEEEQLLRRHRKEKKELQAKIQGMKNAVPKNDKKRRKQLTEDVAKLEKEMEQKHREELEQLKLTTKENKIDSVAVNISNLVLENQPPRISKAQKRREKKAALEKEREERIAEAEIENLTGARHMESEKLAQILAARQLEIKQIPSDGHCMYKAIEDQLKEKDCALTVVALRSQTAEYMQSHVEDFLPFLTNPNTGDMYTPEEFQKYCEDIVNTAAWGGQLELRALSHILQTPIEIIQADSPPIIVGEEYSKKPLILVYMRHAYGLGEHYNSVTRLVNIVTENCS
# In short: (§1)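 The table lists average log2 ratios of fragment over vehicle, from an unpaired t-test on global-median-normalised Spectronaut label-free quantities. Proteins with ≥2 unique peptides were used. Samples were HEK293T lysate (495 µg) treated in triplicate with fragment at 200 µM or vehicle for 3 h, then with Biotin-Ahx-Ub-VS (0.5 µM final) for 1 h, with labelled DUBs NeutrAvidin-enriched and run by diaPASEF LC-MS/MS.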
# OTUD7B = target: T2, OTUD7B (UniProt Q6GQQ9)
# T2 sequence (whole entry): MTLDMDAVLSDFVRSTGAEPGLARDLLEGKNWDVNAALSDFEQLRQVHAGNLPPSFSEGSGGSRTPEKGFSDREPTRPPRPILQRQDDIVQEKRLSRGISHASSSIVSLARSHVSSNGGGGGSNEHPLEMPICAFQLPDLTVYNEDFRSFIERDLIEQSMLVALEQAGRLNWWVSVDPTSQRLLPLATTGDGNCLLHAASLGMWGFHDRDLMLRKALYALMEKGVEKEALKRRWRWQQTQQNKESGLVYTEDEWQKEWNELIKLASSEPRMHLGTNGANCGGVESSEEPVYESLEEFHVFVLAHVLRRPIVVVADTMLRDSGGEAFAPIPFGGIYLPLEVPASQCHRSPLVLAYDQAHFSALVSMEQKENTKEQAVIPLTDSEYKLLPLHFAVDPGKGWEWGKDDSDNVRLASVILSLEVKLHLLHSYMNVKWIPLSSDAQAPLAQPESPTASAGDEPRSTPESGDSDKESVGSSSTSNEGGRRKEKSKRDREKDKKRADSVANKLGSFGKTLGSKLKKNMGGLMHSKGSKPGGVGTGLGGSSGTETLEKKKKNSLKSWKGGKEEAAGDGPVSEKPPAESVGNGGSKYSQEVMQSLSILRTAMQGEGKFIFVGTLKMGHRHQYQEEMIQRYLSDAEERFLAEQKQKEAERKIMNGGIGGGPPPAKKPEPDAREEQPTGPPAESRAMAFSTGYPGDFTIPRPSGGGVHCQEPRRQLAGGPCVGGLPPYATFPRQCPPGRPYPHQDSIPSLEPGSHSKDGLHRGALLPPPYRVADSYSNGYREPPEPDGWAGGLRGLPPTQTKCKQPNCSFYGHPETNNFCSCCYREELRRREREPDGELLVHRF
# In short: as §1
# PRPF8 = PRPF8 (UniProt Q6P2Q9)
# In short: as §1
# PSMD7 = target: T3, PSMD7 (UniProt P51665)
# T3 sequence (whole entry): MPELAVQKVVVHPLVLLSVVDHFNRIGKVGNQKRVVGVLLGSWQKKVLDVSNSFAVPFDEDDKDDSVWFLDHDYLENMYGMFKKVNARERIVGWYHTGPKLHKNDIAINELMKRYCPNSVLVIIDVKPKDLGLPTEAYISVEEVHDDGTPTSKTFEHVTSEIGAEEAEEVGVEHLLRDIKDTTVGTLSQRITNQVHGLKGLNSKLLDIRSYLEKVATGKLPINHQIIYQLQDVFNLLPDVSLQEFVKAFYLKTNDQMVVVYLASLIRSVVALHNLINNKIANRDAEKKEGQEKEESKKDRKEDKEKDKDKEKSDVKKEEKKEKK
# In short: as §1
# UCHL1 = UCHL1 (UniProt P09936)
# In short: as §1
# UCHL3 = target: T4, UCHL3 (UniProt P15374)
# T4 sequence (whole entry): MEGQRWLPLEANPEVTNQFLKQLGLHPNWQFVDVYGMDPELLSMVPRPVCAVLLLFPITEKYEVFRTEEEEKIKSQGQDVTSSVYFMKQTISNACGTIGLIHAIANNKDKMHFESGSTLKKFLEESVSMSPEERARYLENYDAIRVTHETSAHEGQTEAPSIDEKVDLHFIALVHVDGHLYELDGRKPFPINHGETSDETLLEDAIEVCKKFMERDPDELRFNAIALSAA
# In short: as §1
# UCHL5 = target: T5, UCHL5 (UniProt Q9Y5K5)
# T5 sequence (whole entry): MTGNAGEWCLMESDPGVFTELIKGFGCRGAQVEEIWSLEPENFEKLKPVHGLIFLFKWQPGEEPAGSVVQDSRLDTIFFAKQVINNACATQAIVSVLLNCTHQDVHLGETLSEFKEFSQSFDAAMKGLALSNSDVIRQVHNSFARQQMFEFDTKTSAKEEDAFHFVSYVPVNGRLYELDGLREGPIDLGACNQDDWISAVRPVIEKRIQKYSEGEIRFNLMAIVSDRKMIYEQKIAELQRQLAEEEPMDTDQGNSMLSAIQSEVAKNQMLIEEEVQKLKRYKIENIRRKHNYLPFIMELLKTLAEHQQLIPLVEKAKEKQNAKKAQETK
# In short: as §1
# USP10 = USP10 (UniProt Q14694)
# In short: as §1
# USP15 = target: T6, USP15 (UniProt Q9Y4E8)
# T6 sequence (whole entry): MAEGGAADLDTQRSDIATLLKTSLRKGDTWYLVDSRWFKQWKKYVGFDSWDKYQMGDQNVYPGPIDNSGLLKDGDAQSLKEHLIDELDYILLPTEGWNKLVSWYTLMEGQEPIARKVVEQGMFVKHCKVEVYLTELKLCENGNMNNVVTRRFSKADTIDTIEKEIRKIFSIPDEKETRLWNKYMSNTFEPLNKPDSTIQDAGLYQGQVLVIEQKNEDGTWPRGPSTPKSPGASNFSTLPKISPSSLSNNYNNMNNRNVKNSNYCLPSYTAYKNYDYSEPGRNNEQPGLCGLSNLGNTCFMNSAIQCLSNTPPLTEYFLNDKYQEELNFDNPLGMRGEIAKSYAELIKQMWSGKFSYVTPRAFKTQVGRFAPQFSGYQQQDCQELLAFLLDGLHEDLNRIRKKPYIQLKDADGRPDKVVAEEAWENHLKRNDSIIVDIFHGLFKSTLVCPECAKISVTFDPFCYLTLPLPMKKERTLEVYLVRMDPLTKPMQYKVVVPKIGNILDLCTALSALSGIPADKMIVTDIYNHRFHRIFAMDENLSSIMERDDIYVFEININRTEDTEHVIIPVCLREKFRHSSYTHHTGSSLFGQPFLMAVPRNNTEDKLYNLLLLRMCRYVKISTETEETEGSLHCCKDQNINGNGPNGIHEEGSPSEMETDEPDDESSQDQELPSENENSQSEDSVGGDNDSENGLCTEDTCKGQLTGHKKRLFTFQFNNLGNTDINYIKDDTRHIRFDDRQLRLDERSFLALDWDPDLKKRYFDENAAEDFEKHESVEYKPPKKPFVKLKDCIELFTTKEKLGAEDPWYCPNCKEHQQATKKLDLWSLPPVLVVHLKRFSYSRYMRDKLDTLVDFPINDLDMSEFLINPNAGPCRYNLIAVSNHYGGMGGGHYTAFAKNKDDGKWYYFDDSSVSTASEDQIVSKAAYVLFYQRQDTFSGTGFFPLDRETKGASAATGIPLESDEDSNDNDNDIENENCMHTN
# In short: as §1
# USP16 = USP16 (UniProt Q9Y5T5)
# In short: as §1
# Sequence of USP16 (Q9Y5T5 whole entry, looked up): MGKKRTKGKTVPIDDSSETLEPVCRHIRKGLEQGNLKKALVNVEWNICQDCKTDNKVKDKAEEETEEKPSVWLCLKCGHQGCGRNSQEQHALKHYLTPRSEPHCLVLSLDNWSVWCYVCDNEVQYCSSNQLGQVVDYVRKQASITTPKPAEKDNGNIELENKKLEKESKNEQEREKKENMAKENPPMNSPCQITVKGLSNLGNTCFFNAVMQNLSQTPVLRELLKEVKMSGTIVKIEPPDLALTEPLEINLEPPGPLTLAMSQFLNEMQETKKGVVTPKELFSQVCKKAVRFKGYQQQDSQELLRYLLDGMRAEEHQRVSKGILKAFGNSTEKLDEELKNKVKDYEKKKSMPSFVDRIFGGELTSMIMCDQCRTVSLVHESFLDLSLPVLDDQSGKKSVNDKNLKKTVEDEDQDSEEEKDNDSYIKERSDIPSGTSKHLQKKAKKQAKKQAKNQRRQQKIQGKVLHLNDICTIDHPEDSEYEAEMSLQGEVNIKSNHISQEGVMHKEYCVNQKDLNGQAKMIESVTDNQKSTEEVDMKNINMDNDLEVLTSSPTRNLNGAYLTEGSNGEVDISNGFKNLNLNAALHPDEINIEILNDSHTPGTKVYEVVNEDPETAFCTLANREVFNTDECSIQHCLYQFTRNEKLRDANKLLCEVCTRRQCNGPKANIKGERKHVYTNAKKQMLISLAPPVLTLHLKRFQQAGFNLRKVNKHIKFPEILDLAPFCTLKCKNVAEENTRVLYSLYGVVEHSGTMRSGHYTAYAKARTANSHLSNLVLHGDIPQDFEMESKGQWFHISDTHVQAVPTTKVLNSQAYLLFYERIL
# Sequence of USP10 (Q14694 whole entry): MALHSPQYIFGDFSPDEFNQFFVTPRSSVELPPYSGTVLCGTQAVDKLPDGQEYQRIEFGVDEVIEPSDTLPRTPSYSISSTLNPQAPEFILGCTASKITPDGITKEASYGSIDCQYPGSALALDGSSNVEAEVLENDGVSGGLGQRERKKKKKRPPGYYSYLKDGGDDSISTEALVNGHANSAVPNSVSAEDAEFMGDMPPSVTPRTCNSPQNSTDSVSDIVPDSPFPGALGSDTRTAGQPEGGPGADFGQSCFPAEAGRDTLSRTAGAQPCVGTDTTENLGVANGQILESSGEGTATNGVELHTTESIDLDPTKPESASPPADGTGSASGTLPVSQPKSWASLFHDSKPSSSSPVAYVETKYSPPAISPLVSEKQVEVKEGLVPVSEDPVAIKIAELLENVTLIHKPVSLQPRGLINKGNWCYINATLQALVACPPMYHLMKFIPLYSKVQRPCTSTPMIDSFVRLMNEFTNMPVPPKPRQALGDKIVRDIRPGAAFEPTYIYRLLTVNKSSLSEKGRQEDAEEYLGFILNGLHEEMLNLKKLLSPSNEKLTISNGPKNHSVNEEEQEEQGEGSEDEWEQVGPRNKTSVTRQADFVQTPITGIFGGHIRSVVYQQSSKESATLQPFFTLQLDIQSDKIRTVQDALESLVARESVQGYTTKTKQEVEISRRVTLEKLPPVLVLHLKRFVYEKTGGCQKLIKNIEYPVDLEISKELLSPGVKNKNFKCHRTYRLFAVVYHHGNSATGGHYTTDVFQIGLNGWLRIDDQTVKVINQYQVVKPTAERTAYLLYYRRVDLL
# Sequence of UCHL1 (P09936 whole entry, looked up): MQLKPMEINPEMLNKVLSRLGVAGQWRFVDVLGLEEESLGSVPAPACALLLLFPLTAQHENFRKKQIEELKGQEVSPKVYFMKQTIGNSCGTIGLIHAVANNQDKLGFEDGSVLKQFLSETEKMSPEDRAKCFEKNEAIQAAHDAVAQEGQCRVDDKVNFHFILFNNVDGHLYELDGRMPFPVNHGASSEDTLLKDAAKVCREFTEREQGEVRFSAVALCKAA
compound,measurement,setting,value
Cl.O=C(CCl)NCc1cc2c(nc1O)CCCC2,log2 ratio of Biotin-Ahx-Ub-VS probe labelling,OTUD6B,-0.123
same,log2 ratio of Biotin-Ahx-Ub-VS probe labelling,OTUD7B,-0.66
same,log2 ratio of Biotin-Ahx-Ub-VS probe labelling,PRPF8,-0.141
same,log2 ratio of Biotin-Ahx-Ub-VS probe labelling,PSMD7,-0.244
same,log2 ratio of Biotin-Ahx-Ub-VS probe labelling,UCHL1,-1.64 (active)
same,log2 ratio of Biotin-Ahx-Ub-VS probe labelling,UCHL3,0.175
same,log2 ratio of Biotin-Ahx-Ub-VS probe labelling,UCHL5,-0.407
same,log2 ratio of Biotin-Ahx-Ub-VS probe labelling,USP10,-0.083
same,log2 ratio of Biotin-Ahx-Ub-VS probe labelling,USP15,-0.148
same,log2 ratio of Biotin-Ahx-Ub-VS probe labelling,USP16,-0.389
